Assays:
[1] = test system: Human papillomavirus type 1a protein E7 (residues 44-93); assay: small molecules binding HPV E7 44-93 – biochemical, small-molecule microarray, residues 44-93, 635 nm fluorescence, primary screen (AID 1108); settings: fluorescence 635 nm, higher = more signal;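 note: E7 fragment applied at 1 µg/mL in TBST for 1 h at 4 C; score combines spot fluorescence with its signal to noise ratio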
[2] = hepatitis C replication reporter changes, two-sided – Huh7 cells, luciferase reporter, HCV replication inhibitor project, primary screen (AID 1109); settings: Huh7 HCV replicon luciferase reporter, 48 h; higher = more signal;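 note: huh7 hepatoma cells harbouring a luciferase neomycin HCV replicon reporter; luciferase luminescence as measure of HCV replicon replication; test concentration not given here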
[3] = molecular target: Left-right determination factor 2 (Homo sapiens) (UniProt O00292); assay: small molecules binding LEFTY2 protein – biochemical, small-molecule microarray, 635 nm fluorescence scan, primary screen (AID 1110); settings: higher = more signal
Left-right determination factor 2 (Homo sapiens), sequence (O00292 whole entry, looked up): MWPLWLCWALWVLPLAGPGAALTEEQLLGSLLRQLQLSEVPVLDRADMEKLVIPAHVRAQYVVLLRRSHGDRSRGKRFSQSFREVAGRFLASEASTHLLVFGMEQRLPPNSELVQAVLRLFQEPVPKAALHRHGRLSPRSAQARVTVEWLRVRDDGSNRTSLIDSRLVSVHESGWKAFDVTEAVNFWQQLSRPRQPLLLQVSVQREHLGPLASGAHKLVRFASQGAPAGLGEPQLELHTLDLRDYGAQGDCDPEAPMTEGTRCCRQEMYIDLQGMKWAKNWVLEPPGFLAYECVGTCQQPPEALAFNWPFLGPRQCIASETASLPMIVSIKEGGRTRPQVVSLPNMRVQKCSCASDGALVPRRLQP

[4] = molecular target: Calmodulin-1 (Homo sapiens) (UniProt P0DP23); assay: small molecules binding calmodulin-1 with EGTA – biochemical, small-molecule microarray, Cy5-labelled CALM1, profiling panel (AID 1111); settings: Cy5-CALM1 binding fluorescence, higher = more signal;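 note: labelled calmodulin applied in Tris saline Tween buffer holding calcium plus EGTA and DTT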
[5] = molecular target: Calmodulin-1 (Homo sapiens) (UniProt P0DP23); assay: small molecules binding Ca-loaded calmodulin-1 – biochemical, small-molecule microarray, Cy5-labelled CALM1, plus calcium, artefact control for SMM control-protein annotation, profiling panel (AID 1112); settings: Cy5-CALM1 binding fluorescence, higher = more signal;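 note: score merges spot fluorescence with signal to noise from triplicate slides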
[6] = probe aWnt5a binding to arrayed compounds – biochemical, biotinylated probe, 635/667 nm fluorescence, primary screen (AID 1113); settings: small-molecule microarray, higher = more signal;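 note: score merges 667 nm fluorescence intensity with signal-to-noise per printed feature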
[7] = probe aShh binding to arrayed compounds – biochemical, biotinylated probe, 635/667 nm fluorescence, primary screen (AID 1114); settings: small-molecule microarray, higher = more signal;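 note: probe is biotin-labelled aShh protein from a stem cell growth factor screen; measures binding of labelled protein to compounds printed on the slide; score merges feature fluorescence at 667 nm with signal-to-noise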
[8] = probe aNog binding to arrayed compounds – biochemical, biotinylated probe, 635/667 nm fluorescence, primary screen (AID 1115); settings: small-molecule microarray, higher = more signal;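 note: probe is biotinylated aNog protein used at 0.15 µg/mL for 1 h at 4 C; z-score combines 667 nm fluorescence of each spot with its signal to noise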
[9] = molecular target: Torsin-1A-interacting protein 1 (Homo sapiens) (UniProt Q5JTV8); assay: compound microarray binding of lysate hLAP1 – cell lysate, small-molecule microarray, COS7 lysate, 635/667 nm fluorescence, primary screen (AID 1116); settings: 635 nm fluorescence, higher = more signal
Torsin-1A-interacting protein 1 (Homo sapiens), sequence (Q5JTV8 whole entry, looked up): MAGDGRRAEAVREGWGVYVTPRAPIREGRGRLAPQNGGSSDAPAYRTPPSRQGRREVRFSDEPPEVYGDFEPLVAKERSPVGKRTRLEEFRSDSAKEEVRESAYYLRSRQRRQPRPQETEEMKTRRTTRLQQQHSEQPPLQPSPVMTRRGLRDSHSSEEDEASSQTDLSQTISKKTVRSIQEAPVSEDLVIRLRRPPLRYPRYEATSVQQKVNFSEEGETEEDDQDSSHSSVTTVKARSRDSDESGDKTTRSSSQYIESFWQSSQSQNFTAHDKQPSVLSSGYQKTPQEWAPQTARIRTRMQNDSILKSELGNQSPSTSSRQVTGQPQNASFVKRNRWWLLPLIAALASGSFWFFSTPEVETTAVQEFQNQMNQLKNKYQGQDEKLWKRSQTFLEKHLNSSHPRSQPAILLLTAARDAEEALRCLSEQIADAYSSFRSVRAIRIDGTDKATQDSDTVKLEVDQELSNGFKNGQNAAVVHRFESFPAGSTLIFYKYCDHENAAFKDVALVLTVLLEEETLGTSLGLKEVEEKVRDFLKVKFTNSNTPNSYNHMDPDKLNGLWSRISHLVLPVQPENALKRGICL

[10] = molecular target: Alpha-bungarotoxin (Bungarus multicinctus) (UniProt P60615); assay: compounds binding labelled alpha-BTX control protein – biochemical, small-molecule microarray, Alexa647 label, 635/667 nm fluorescence, artefact control for SMM control protein annotation, profiling panel (AID 1117); settings: alpha-BTX-A647 binding fluorescence, higher = more signal
Alpha-bungarotoxin (Bungarus multicinctus), sequence (P60615 whole entry, looked up): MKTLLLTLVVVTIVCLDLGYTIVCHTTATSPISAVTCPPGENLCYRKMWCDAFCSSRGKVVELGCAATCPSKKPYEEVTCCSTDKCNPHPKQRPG

SMILES	composite z-score [1]	z-score [2]	composite z-score [3]	composite z-score [4]	composite z-score [5]	composite z-score [6]	composite z-score [7]	composite z-score [8]	composite z-score [9]	composite z-score [10]
COC(=O)[C@@]1(Cc2ccc(F)cc2)[C@H]2c3cc(C(=O)N4CCCC4)n(CCc4c[nH]c5ccc(OC)cc45)c3C[C@H]2CN1C(=O)c1ccccc1	1.4	-2.22	0.474	1.92	0.878	1.19	1.17	2.98	0.781	1.23
O=C1c2ccccc2[C@](Cc2ccccc2I)(C(=O)NCc2ccccc2)[C@H](c2ccc(CO)cc2)N1C1CCCCC1	1.4	-1.93	0.835	1.28	1.08	-0.0691	0.217	0.347	0.616	0.705
CC1CC/C=C\[C@H]2OC34C=CCN(c5ccc6ccccc6c5)C(=O)[C@H]3N(C(CO)C(C)C)C(=O)[C@@H]4C2C(=O)O1 (stereo not given in full)	-0.546	-0.957	-0.854	-0.822	-0.419	-0.169	-0.164	-0.267	-0.203	0.462
COc1cc(CO)cc(I)c1O[C@H]1C=C(C(=O)NCCO)C[C@@H](N(Cc2ccc(F)cc2)C(=O)C2CCCO2)[C@@H]1O (stereo not given in full)	-0.284	0.561	0.407	-0.0131	-0.402	-0.124	-0.338	-0.0312	-0.0829	0.988
Cc1ccc(S[C@]2(C(=O)NCC(C)C)CC(=O)N(Cc3ccccc3Cl)[C@@H]2c2ccc(CO)cc2I)cc1	0.409	-1.55	-1.16	-0.363	-0.0595	0.31	-0.221	0.515	0.359	1.48
C=CCC(OC(C)=O)[C@@H]1[C@@H](N(Cc2cc3ccccc3o2)C(=O)c2ccc(C)cc2)c2cc(OCCCO)ccc2N1C(=O)Cc1ccc2ccccc2c1 (stereo not given in full)	-0.494	-0.185	0.081	-0.0956	-0.147	0.103	-0.13	-0.322	0.102	-0.319
CCOC(=O)C1=C[C@@H](c2ccccc2)N(S(=O)(=O)c2ccc(C)cc2)[C@H]1c1cccc(Cl)c1	0.242	-1.81	-0.0476	1.64	0.999	0.027	-0.0289	0.568	2.5	2.25
NC(=O)NCC#Cc1ccc2c(c1)[C@]1(C(=O)N2)[C@H](c2ccc(O)cc2)N2[C@H](c3ccccc3)[C@H](c3ccccc3)OC(=O)[C@H]2[C@@H]1C(=O)Nc1nc2ccccc2s1	0.89	-1.27	0.413	0.563	0.229	0.168	0.246	0.563	0.633	1.23
COCCOC(=O)N1C(=O)[C@@]2(c3cc(C#CCC(C(=O)OC)C(=O)OC)ccc31)[C@H](c1ccc(OCCO)cc1)N1[C@H](c3ccccc3)[C@H](c3ccccc3)OC(=O)[C@H]1[C@@H]2C(=O)N1CCN(c2ncccn2)CC1	1.17	-1.46	0.603	1.41	0.377	-0.0236	0.184	0.363	1.33	1.85
O=C1OCCC=C[C@H]2OC34C=CCN(c5ccc(Cl)cc5)C(=O)[C@H]3N(CCCCCO)C(=O)[C@@H]4C12 (stereo not given in full)	-0.357	0.312	-0.639	-0.262	-0.137	-0.0512	-0.0769	0.496	0.681	-0.702
C=C1C2CC3C(=C4C(CO[C@@H]4[C@H]4CCCN4S(=O)(=O)c4ccccc4[N+](=O)[O-])C4C(=O)N(C)C(=O)C34)CC2C(=O)N1C (stereo not given in full)	-1.04	-0.979	0.0437	-0.0741	-0.0942	-0.152	-0.0769	0.0473	0.231	0.26
NCCCCCCNC(=O)[C@@H]1C[C@@H]2C(=O)N3CCC[C@H]3C(=O)N2[C@@H]1c1ccc(O)cc1	1.31	0.808	1.31	0.718	0.683	0.0049	0.0328	-0.157	0.557	0.705
COc1ccc([Si](C)(C)[C@H]2[C@H](CC(=O)N3Cc4ccccc4C[C@H]3CO)O[C@@]3(C(=O)N(Cc4cccc(N5CCCCC5=O)c4)c4ccccc43)[C@@H]2C)cc1	0.551	-3.77	0.983	-0.226	-0.48	-0.043	-0.0553	-0.0206	0.547	0.244
Cc1ccc(S[C@]2(C(=O)NCCN3CCOCC3)CC(=O)N(Cc3ccccc3C(F)(F)F)[C@@H]2c2ccc(CO)cc2I)cc1	0.323	-1.64	-1.49	-0.69	0.116	-0.0792	-0.0866	0.0331	-0.0897	-0.529
COCC(=C=CC[C@H](O)c1ccc(OCCO)cc1)C[C@H](O)COCc1ccccc1	0.486	-0.313	0.32	-0.0904	-0.847	-0.0718	-0.279	-0.302	1.52	0.439
NCCCCCNC(=O)[C@@H]1C[C@@H]2C(=O)N[C@@H](CCCCN)C(=O)N2[C@@H]1c1cccc(OCCO)c1	0.309	0.731	0.599	-0.804	-0.262	0.0921	0.241	0.628	1.97	-0.066
